Test [1] in a line: optical density shifts of acrAB sulA E. coli – strain DRC41, OD650, 48 h, E. coli filamentation inducer project, primary screen (AID 1152).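 Also: E. coli MC1000 strain DRC41 lacking acrAB efflux pump and sulA.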 The note with it: higher = more signal, called active from +8 up or from −8 down.
Test [2] can be described thus: probe aLefty1 binding on compound microarray – biochemical, small-molecule microarray, 635/667 nm fluorescence, primary screen (AID 1153).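 Also: score merges spot fluorescence with signal-to-noise ratio from the scanned slide images.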 Conditions: higher = more signal.
A short description of test [3]: plasmodial surface anion channel blockers, osmotic lysis – cell-based, P. falciparum Indochina, OD700, 1 h, primary screen (AID 1154). Conditions: P. falciparum Indochina infected RBC osmotic lysis, higher = more signal, called active from +8 up or from −8 down.
Test [4] is described as follows: plasmodial surface anion channel blockers, osmotic lysis – cell-based, P. falciparum Indochina, OD700, 2 h, primary screen (AID 1155).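 Also: lysis reports solute entry through the parasite surface anion channel PSAC.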 Conditions: P. falciparum Indochina infected erythrocytes, higher = more signal, called active from +8 up or from −8 down.
Test [5] in a line: changes in parasitized red cell lysis, either direction – P. falciparum Indochina, OD700, 3 h, PSAC antagonist project, primary screen (AID 1156). The note with it: P. falciparum-infected erythrocytes, osmotic lysis, higher = more signal, called active from +8 up or from −8 down.
Test [6] can be described thus: plasmodial surface anion channel blockers, osmotic lysis – cell-based, P. falciparum Indochina, OD700, 18 h, primary screen (AID 1157). The note with it: P. falciparum Indochina infected erythrocytes, osmotic lysis OD700, 18 h; higher = more signal, called active from +8 up or from −8 down.
The nature of test [7]: S6 kinase pathway phospho-S6 level changes – cell-based, A549, cytoblot, luminescence, serum-stimulated, primary screen (AID 1158).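 Also: serum-stimulated A549 lung adenocarcinoma cells; signal is phosphorylated S6 detected by cytoblot immunostaining with HRP secondary.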 Conditions: 5 h, higher = more signal.
In test [8] the target is NADPH oxidase 2 (Homo sapiens) (UniProt P04839). As to the kind of experiment: compounds shifting NOX2 Amplex Red fluorescence – cell-based, HEK293-NOX2, PMA-stimulated, NOX inhibitor project, primary screen (AID 1159). Also: test concentration not given here. Conditions: 45 min, higher = more signal, called active from +8 up or from −8 down.
NADPH oxidase 2 (Homo sapiens), sequence (P04839 whole entry, looked up): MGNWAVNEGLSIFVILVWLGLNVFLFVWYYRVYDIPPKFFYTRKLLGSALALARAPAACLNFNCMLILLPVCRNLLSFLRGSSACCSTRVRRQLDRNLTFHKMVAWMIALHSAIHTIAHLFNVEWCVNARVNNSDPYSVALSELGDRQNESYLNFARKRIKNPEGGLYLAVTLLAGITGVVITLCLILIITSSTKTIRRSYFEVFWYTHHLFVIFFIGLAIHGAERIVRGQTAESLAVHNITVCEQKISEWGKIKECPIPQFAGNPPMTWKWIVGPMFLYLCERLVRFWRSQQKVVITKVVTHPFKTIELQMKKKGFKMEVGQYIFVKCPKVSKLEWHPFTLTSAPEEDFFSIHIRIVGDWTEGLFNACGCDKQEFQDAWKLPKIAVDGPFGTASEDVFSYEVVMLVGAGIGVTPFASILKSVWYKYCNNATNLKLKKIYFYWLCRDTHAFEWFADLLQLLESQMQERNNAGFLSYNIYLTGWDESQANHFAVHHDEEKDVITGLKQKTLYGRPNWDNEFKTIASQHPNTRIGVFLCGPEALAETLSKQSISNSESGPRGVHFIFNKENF
For test [9], the target named is NADPH oxidase 4 (Homo sapiens) (UniProt Q9NPH5). The test is described as follows: compounds shifting NOX4 Amplex Red fluorescence – cell-based, HEK293-NOX4, tetracycline-induced, NOX inhibitor project, primary screen (AID 1160). The note with it: HEK293-NOX4, Amplex Red H2O2 fluorescence, 45 min; higher = more signal, called active from +8 up or from −8 down.
NADPH oxidase 4 (Homo sapiens), sequence (Q9NPH5 whole entry, looked up): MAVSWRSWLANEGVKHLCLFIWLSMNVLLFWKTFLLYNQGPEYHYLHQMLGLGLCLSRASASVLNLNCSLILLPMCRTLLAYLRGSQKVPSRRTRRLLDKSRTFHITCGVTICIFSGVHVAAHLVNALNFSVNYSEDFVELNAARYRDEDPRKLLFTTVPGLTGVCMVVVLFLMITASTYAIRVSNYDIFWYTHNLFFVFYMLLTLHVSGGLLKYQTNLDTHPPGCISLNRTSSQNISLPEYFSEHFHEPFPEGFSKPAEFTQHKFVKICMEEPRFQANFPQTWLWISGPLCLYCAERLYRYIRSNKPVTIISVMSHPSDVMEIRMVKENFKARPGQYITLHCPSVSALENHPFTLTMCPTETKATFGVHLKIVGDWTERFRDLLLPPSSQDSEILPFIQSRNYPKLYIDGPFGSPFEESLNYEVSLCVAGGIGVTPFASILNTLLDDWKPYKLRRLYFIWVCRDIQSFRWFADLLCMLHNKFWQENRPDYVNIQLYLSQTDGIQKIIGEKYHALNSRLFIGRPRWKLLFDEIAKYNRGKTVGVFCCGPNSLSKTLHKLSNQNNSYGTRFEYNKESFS
Test [10] deals with NADPH oxidase 5 (Homo sapiens) (UniProt Q96PH1). The test is described as follows: compounds shifting NOX5 Amplex Red fluorescence – cell-based, HEK293-NOX5, NOX inhibitor project, primary screen (AID 1161). Conditions: HEK293-NOX5, ionomycin, 45 min, higher = more signal.
NADPH oxidase 5 (Homo sapiens), sequence (Q96PH1 whole entry, looked up): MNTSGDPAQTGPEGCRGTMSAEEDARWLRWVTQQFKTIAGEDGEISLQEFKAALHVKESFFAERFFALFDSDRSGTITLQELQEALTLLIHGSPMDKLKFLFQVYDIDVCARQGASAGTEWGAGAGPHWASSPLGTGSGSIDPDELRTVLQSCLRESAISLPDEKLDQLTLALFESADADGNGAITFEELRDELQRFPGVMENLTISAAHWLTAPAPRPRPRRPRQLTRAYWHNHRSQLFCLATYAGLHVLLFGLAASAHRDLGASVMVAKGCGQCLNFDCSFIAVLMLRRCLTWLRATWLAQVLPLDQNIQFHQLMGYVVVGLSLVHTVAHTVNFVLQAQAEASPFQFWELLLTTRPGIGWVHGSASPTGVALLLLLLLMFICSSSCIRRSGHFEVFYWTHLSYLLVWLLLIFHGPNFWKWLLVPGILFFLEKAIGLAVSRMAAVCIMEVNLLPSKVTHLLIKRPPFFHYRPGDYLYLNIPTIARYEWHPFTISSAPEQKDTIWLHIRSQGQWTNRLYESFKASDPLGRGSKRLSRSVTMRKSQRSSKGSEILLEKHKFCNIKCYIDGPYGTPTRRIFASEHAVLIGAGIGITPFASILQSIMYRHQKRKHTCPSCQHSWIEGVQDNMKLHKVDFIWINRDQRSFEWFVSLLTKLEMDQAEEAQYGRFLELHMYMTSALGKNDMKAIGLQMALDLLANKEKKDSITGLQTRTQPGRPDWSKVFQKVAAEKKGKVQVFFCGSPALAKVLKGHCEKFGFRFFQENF
The nature of test [11]: compound effects on lung adenocarcinoma cell viability – A549, calcein-AM fluorescence, 48 h, basal, profiling panel (AID 1162). Also: test concentration not given here. The note with it: higher = more signal.
Test [12] can be described thus: compound effects on differentiated 3T3-L1 adipocyte viability – cell-based, 3T3-L1 adipocytes, calcein-AM fluorescence, 48 h, basal, profiling panel (AID 1163). Also: test concentration not given here. The note with it: 3T3-L1 adipocytes viability, higher = more signal.
A short description of test [13]: compound effects on hepatocellular carcinoma cell viability – HepG2, calcein-AM fluorescence, 48 h, basal, profiling panel (AID 1164). Also: test concentration not given here. Conditions: higher = more signal.
Test [14] can be described thus: compound effects on multiple myeloma cell viability – MM1S, calcein-AM fluorescence, 48 h, basal, profiling panel (AID 1165).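 Also: viability of MM1S multiple myeloma cells under basal unstimulated conditions; test concentration not given here.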 The note with it: higher = more signal.
The nature of test [15]: calcein-AM signal in unstimulated myeloma cells – cell-based, calcein-AM fluorescence, 48 h, PK04 Diversity Set, profiling panel (AID 1166).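 Also: cells grown under basal conditions without added stimulus; test concentration not given here.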 Conditions: RPMI8226 myeloma viability, higher = more signal.
Test [16] is described as follows: JC-1 mitochondrial signal, unstimulated HepG2 cells – cell-based, JC-1 fluorescence, 24 h, 100 nL compound, profiling panel (AID 1167). Also: test concentration not given here. Conditions: HepG2 mitochondrial potential, higher = more signal.
Test [17] in a line: JC-1 mitochondrial signal, unstimulated adipocytes – cell-based, JC-1 fluorescence, 3T3-L1 adipocytes, 24 h, 100 nL compound, profiling panel (AID 1168). Also: test concentration not given here. The note with it: JC-1 mitochondrial fluorescence, higher = more signal, called active from +8 up or from −8 down.
Test [18] is described as follows: JC-1 mitochondrial signal, unstimulated myeloma cells – cell-based, JC-1 fluorescence, RPMI8226, 24 h, 100 nL compound, profiling panel (AID 1169). Also: test concentration not given here. Conditions: JC-1 mitochondrial potential fluorescence, higher = more signal.
The nature of test [19]: JC-1 mitochondrial signal, unstimulated MM1S myeloma – cell-based, JC-1 fluorescence, 24 h, 100 nL compound, profiling panel (AID 1170). Also: test concentration not given here. The note with it: MM1S mitochondrial potential, higher = more signal.
Test [20] can be described thus: resazurin metabolic signal in A549 cells – cell-based, resazurin fluorescence, 24 h, PK04 Diversity Set, profiling panel (AID 1171). Also: test concentration not given here. The note with it: A549 viability, higher = more signal, called active from +8 up or from −8 down.

The structures appear in SMILES notation. The source made the active and inactive calls.

In the case of `C=CCOC(=O)[C@H]1[C@@H]2C(=O)O[C@@H](c3ccccc3)[C@@H](c3ccccc3)N2[C@@H](c2ccc(OCCOC(=O)[C@@H]3C[C@@H]4C(=O)N[C@@H](CCCC[N+](C)(C)C)C(=O)N4[C@@H]3c3ccc(O)cc3)cc2)[C@]12C(=O)Nc1ccc(I)cc12`, the z-score was -1.78 (inactive) in [1]; -1.03 (inactive) in [3]; -0.497 (inactive) in test [4]; 5.53 (inactive) in [5]; -0.582 (inactive) in test [6]; -2.1 in [7]. For the same compound, the z-score in test [8] was 1.66 (inactive); in test [9], -1.21 (inactive); in [10] it was 0.61; in test [11], -0.717; in test [12] it was -0.169; in test [13], -0.457. Also, the z-score in [14] was -2.9; in test [15], -1.43; in test [16], -2; in [17] it was 0.638 (inactive); in test [18], -0.767; in [19] it was -0.879. In addition, in [20], the z-score is 0.281 (inactive). This compound also showed a composite z-score in test [2] of 0.521.

As to `CC(C)C(CO)N1C(=O)[C@@H]2C3C(=O)OCCC/C=C\[C@H]3OC23C=CCN(Cc2ccccc2)C(=O)[C@@H]13` (stereo not given in full), the z-score was 0.83 (inactive) in test [1]; 1.12 (inactive) in [3]; 0.405 (inactive) in [4]; 1.12 (inactive) in test [5]; 0.503 (inactive) in [6]; 0.186 in [7]. Also, the z-score in test [8] was 1.25 (inactive); in [9], 0.838 (inactive); in [10], 2.26; in test [11], 0.214; in test [12] it was -0.0826; in test [13], 0.728. The z-score was 0.441 in test [14]; -0.0976 in test [15]; 0.161 in test [16]; 0.256 (inactive) in test [17]; -0.687 in [18]; 0.942 in test [19]. The z-score in test [20] is 0.777 (inactive). Also, the composite z-score in [2] was -0.0035.

For `COCCCNC(=O)[C@@H]1c2ccccc2C(=O)N(Cc2ccc(OC(F)(F)F)cc2)[C@H]1c1ccc(CO)cc1`, the z-score in [1] was -0.771 (inactive); in test [3] it was 1.93 (inactive); in test [4], 0.566 (inactive); in [5], 0.913 (inactive); in test [6], 0.303 (inactive); in test [7], 0.0296. In addition, the z-score in test [8] was -0.385 (inactive); in test [9], 0.915 (inactive); in [10], 1.91; in test [11], 0.927; in test [12] it was -0.704; in [13], 0.198. In addition, the z-score was -0.0583 in test [14]; 0.317 in [15]; 1.75 in test [16]; -0.436 (inactive) in test [17]; -0.604 in [18]; -0.29 in [19]. Moreover, the z-score in test [20] is 0.469 (inactive). Also, the composite z-score in test [2] was 0.0271.

In the case of `COC(=O)C1=CC(CCCO)=CC(c2cccs2)N(Cc2cc3c(cc2Br)OCO3)C=C1C(=O)OC` (stereo not given), the z-score in [1] was 0.801 (inactive); in test [3] it was 5.84 (inactive); in [4], 1.17 (inactive); in [5], 0.277 (inactive); in [6], 0.621 (inactive); in [7], -0.176. Moreover, the z-score in [8] was 1 (inactive); in test [9], -1.26 (inactive); in test [10], 1.05; in [11] it was 0.236; in test [12], 0.425; in test [13] it was 0.897. The z-score in [14] was -1.26; in test [15], -0.188; in test [16] it was 0.725; in test [17], -0.253 (inactive); in [18] it was -0.131; in [19], 0.398. Besides, in test [20], the z-score was -0.0673 (inactive). This compound came in with a composite z-score in test [2] of -0.0629.

For the compound `O=C1C=C(c2ccccc2)C(=O)C2=C1CC([C@H]1Oc3ccccc3S(=O)(=O)N3CCC[C@@H]13)=CC2`, the z-score was -0.0139 (inactive) in test [1]; 2.36 (inactive) in test [3]; 0.445 (inactive) in test [4]; -0.299 (inactive) in test [5]; 0.0841 (inactive) in test [6]; -0.154 in test [7]. For the same compound, the z-score in test [8] is -0.368 (inactive); in test [9], -3.24 (inactive); in test [10], -2.66; in test [11] it was -0.653; in [12], -0.17; in [13] it was -1.05. The z-score in [14] is -3.2; in test [15], -3.99; in test [16] it was -3.49; in [17] it was -2.49 (inactive); in [18] it was -1.16; in [19] it was -2.67. In addition, the z-score in test [20] is -0.0039 (inactive). The composite z-score in test [2] was -0.101.

For `CC(C)NC(=O)[C@@]1(c2ccc([N+](=O)[O-])cc2)CC(=O)N(CC23CC4CC(CC(C4)C2)C3)[C@@H]1c1ccc(CO)cc1`, the z-score in test [1] was -0.323 (inactive); in test [3], 2.3 (inactive); in test [4], 0.814 (inactive); in test [5], 1.86 (inactive); in [6] it was 0.204 (inactive); in test [7], -0.248. The z-score was -0.108 (inactive) in test [8]; -1.02 (inactive) in test [9]; -0.0647 in test [10]; -1.34 in test [11]; 0.999 in [12]; -1.72 in test [13]. For the same compound, the z-score in test [14] was -2.06; in test [15], -3.8; in test [16] it was -1.38; in test [17], -0.959 (inactive); in test [18], -0.6; in [19], -0.24. In addition, the z-score in test [20] is -2.03 (inactive). In [2], the composite z-score was found to be 1.56.

`O=C(NC1CC1)[C@@H]1c2ccccc2C(=O)N(Cc2cc(C(F)(F)F)cc(C(F)(F)F)c2)[C@H]1c1ccc(CO)cc1`: the z-score in [1] was -0.0602 (inactive); in test [3], 2.63 (inactive); in [4], 0.26 (inactive); in [5], 1.12 (inactive); in test [6], -0.558 (inactive); in [7], 2.41. Besides, the z-score in test [8] is -0.397 (inactive); in test [9] it was -1.17 (inactive); in test [10], -2.23; in test [11], 1.68; in [12] it was 1.61; in [13] it was 0.289. Further, the z-score in [14] was 0.538; in [15], -1.32; in test [16] it was 0.693; in test [17], -0.439 (inactive); in [18] it was 0.801; in test [19], -0.687. The z-score in test [20] is 0.307 (inactive). The composite z-score in test [2] is -0.308.

Consider `CCCCC(O)C1C=CC2C(=O)N(c3ccccc3)C(=O)C2N1Nc1ccc(C#N)cc1` (stereo not given), for which the z-score in [1] is -0.964 (inactive); in test [3] it was 16.7 (active); in test [4] it was 2.94 (inactive); in test [5], 2.36 (inactive); in test [6], 1.39 (inactive); in test [7], -0.809. Also, the z-score in test [8] was -0.444 (inactive); in [9], -4.26 (inactive); in test [10], -1.98; in [11], 0.233; in [12], 0.15; in [13], 1.2. The z-score in [14] is 0.105; in [15] it was 0.0528; in [16] it was -0.622; in test [17], -1.19 (inactive); in test [18], -0.0799; in test [19], -0.0525. Further, the z-score in test [20] is -0.151 (inactive). The same compound displayed a composite z-score in test [2] of 0.598.

As for `CC[C@@H]1C=C(C(=O)O)[C@H](c2ccc(OC)cc2)N1S(=O)(=O)c1ccc(C)cc1`, the z-score in test [1] was -1.46 (inactive); in [3] it was 0.785 (inactive); in [4], 0.453 (inactive); in test [5], -0.51 (inactive); in [6], 0.437 (inactive); in test [7], -0.458. Also, the z-score in test [8] is 0.339 (inactive); in test [9], -0.517 (inactive); in test [10], -0.215; in test [11] it was -0.0984; in test [12], -0.32; in test [13], -0.183. For the same compound, the z-score in [14] was 0.107; in [15] it was -0.23; in test [16] it was -0.955; in test [17], -0.687 (inactive); in [18] it was -0.168; in test [19] it was -0.273. The z-score in [20] is -0.599 (inactive). Further, the composite z-score in [2] was -0.0449.

These data come from PubChem BioAssay.
